HCMV antiviral = inhibitors of human cytomegalovirus. HFF cells, HCMV-luciferase reporter, 72 h; active compounds read low. activity change, negative = inhibition, % at 57.5 µM. 4.5% of 410,000 active. AID 1259415; in the data active = activity change below about -60%; inconclusive = no clear call, values can overlap the other calls; inactive = above about -39%
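Two compound doses tested in HFFs infected with HCMV-luciferase, MOI 1 PFU/cell, 72 h at 37C. Lysate luminescence read with OneGlo; data normalized against buffer-only and 10uM Salinomycin inhibitor controls.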
HCV inhibitor = blocks hepatitis C virus; Huh7.5.1 HCVcc-Cre infection, luciferase reporter, 44 h; Potency, µM (doses to about 41.8 µM), hits mostly inhibitors; 3.4% of 340,000 active; AID 651820
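HCVcc-Cre virus at an moi near 0.5 was added right after compound to cells cultured 4 h from seeding (1,000 cells/well). Luciferase activity was determined 44 h later, 15 min after substrate addition at RT.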
Pf growth 48h = P. falciparum growth inhibition at 48 hours (one generation) | P. falciparum luciferase growth in erythrocytes, 48 h | Potency, µM (top dose mostly 28.7 µM), hits mostly inhibitors | 5.9% of 310,000 active
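In quantitative HTS format, infected erythrocytes bearing luciferase-reporter parasites were treated for a single generation at 37 C. Luminescence after adding detection reagent served as the growth measure.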
Pf growth 96h = P. falciparum growth inhibition at 96 hours. P. falciparum luciferase reporter growth, 96 h. 6.9% of 320,000 active. Potency, µM (titrated, usually from 28.7 µM), most hits filed as inhibitors
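Luminescence readout: decreased luciferase signal marks inhibited growth of reporter-expressing P. falciparum in infected red cells (2% hematocrit, 0.05% parasitemia final), exposed to compound two generations (96 h, 37 C, 5% CO2).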
Numbers stand for hits; . = inactive; ? = inconclusive; / = no result given; [ ] = dose if it differs, or a comment. Hits are enriched below; roughly 13% of the tested compounds scored in any of these assays. Unless noted, calls come from the whole dose curve; as a rule, active = well fitted inhibition curve with a large enough effect; inconclusive = small, poorly fitted or top-dose-only effect, or another doubt; inactive = no such curve, though single readings can be large or run the other way.

SMILES	HCMV antiviral	HCV inhibitor	Pf growth 48h	Pf growth 96h
CCOC(=O)C(=CNc1ccc(C(F)(F)F)cc1Cl)C(=O)OCC	.	.	.	.
COc1ccc(CCNC(=O)C(=O)NCC(c2cccs2)S(=O)(=O)c2cccs2)cc1 (centres undefined)	.	/	/	/
CN1CCN(Cc2cc(=O)oc3cc4c(cc23)CCC4)CC1	.	?	/	.
CN(C)c1ccc(/C=C/c2cc[n+](C)c3ccccc23)cc1	-99	11µM	1µM	?
CCc1cccc(CC)c1NC(=O)c1ccccc1CCc1ccccc1	.	.	14.7µM	.
CC/C(=N/N=C(\CC)c1ccccc1)c1ccccc1	.	.	.	?
C/C(=C\C(=S)Nc1ccccc1)Nc1ccc2ccccc2c1	.	.	9.3µM	?
CCOc1ccccc1NC(=O)CNC(=O)c1nn(-c2ccc(OC)c(OC)c2)c(=O)c2ccccc12	.	?	13.1µM	?
CCOc1ccc2c(c1)C(C)=CC(C)(C)N2C(=O)Nc1ccccc1F	.	.	.	9.3µM
CCn1cc(S(=O)(=O)c2cccc(Cl)c2)c(=O)c2cc(F)c(N3CCN(C)CC3)cc21	.	/	/	/
Cc1ccsc1C(=O)C1CCCN(Cc2cccn2-c2ccc(Cl)cn2)C1 (centres undefined)	?	?	3.7µM	?
CC1CCCN(C(=O)C23CCC(C)(C(=O)C2)C3(C)C)C1 (centres undefined)	.	.	.	9.3µM
COc1cc(/C=N/NC(=O)C(=O)/C=C2\NC3(CCCC3)Cc3ccccc32)ccc1O	.	?	?	?
O=C(Nc1cccc(F)c1)N1CC=C(c2ccc(Cl)cc2)CC1	.	.	/	5.86µM
O=C(NCCO)/C(=C\c1ccc([N+](=O)[O-])o1)NC(=O)c1ccccc1	.	.	?	?
Cc1cc(-n2c(C)cc(C(=S)N3CCOCC3)c2C)ccc1Br	-65.6	?	?	?
O=C1C2CCCN2C(c2ccccc2)N1c1ccc(F)cc1 (centres undefined)	.	.	/	?
COc1ccccc1NC(=O)CCNS(=O)(=O)c1ccc2c(c1)CCN2C(=O)C1CC1	.	/	/	/
O=C(COC(=O)Cc1ccccc1)NC12CC3CC(CC(C3)C1)C2	.	.	.	.
CN(Cc1ccc(Cl)c(Cl)c1)C(=O)c1cccc(S(=O)(=O)N2CCN(Cc3ccccc3)CC2)c1	.	10µM	?	?
C/C(=C\C(=S)Nc1ccccc1)Nc1cccc2ccccc12	.	?	.	.
O=C(NC1CCN(S(=O)(=O)c2ccc(Cl)cc2)CC1)C1CCCCC1	.	.	.	.
COc1ccc(CNc2nc(NCc3ccc(OC)c(OC)c3)n(C(=O)c3cccs3)n2)cc1OC	.	?	?	7.38µM
COc1ccc(C(=O)Nc2nc3ccc(S(C)(=O)=O)cc3s2)cc1OC	.	?	.	5.9µM
CC(C)Cn1c(N)c(C(=O)COC(=O)c2cc(C(F)(F)F)nc3ccccc23)c(=O)n(C)c1=O	.	?	?	?
SMILES	HCMV antiviral	HCV inhibitor	Pf growth 48h	Pf growth 96h
CSc1ccccc1C(=O)N1CCOCC1	.	.	.	.
COc1ccc(OC)c(CCNC(=O)c2cccc(NC(=O)C3=C(C)OCCS3)c2)c1	.	11.2µM	?	.
Cc1c(Cl)cccc1NC(=S)NCCCN(C)C	.	.	.	?
Cc1ccc(C2=NN(C(=O)CCl)C(c3cccs3)C2)o1 (centres undefined)	-100.1	?	3.7µM	2.08µM
CCn1cc2nc(SCC(=O)Nc3cc(OC)ccc3OC)n(Cc3ccc(Cl)cc3)c(=O)c2n1	.	/	/	/
CC(C)Cn1c2ccccc2c2cc(C(=O)O)ccc21	.	.	/	.
O=C(CN1C2CCCC1CC(NC(=O)C1CCCCC1)C2)Nc1ccccc1C(F)(F)F (centres undefined)	.	10µM	?	.
Cc1cc(Br)cn2c(Cc3ccccc3C(F)(F)F)c(-c3ccco3)nc12	.	/	/	/
Cc1ccccc1CS(=O)(=O)c1cnc2ccccc2n1	?	?	15µM	/
C=CCN(c1ccc(C(=O)Nc2ccc(C)cc2)cc1)S(C)(=O)=O	.	.	.	.
O=C(CCSc1nc(-c2ccco2)cc(C(F)(F)F)n1)NCc1ccccn1	.	11µM	?	?
Cn1c(=O)c(C(=O)COC(=O)c2cc(-c3ccco3)nc3ccccc23)c(N)n(Cc2ccccc2)c1=O	/	.[8.37 µM]	5.2µM	6.6µM
O=C(NC1CC2CCCC(C1)N2Cc1ccccc1)c1ccc([N+](=O)[O-])cc1 (centres undefined)	.	.	.	0.37µM
COc1ccc(N2CC(NC(=O)/C=C\c3ccc4c(c3)OCO4)CC2=O)cc1OC (centres undefined)	.	/	/	/
C#C[C@@]1(O)CC[C@@H]2[C@H]3CCC4=C/C(=N\O)CC[C@H]4[C@@H]3CC[C@]21CC	/	/	.	?
O=C(c1ccccc1)[C@@H]1[C@@H]2C(=O)N(c3ccc(F)cc3)C(=O)[C@@H]2C2CCCN21 (some centres undefined)	-67	.	.	.
CC1(C(=O)Nc2cccc(C#N)c2)CCN1C(=O)Cc1ccc(-c2ccccc2)cc1 (centres undefined)	-61	/	/	/
Cc1cccc(Cn2c(SCc3ccc(C(=O)NCc4ccccc4F)cc3)nc3ccncc32)c1	.	/	/	/
O=C(NC1CCCCC1)N1CCN(Cc2ccco2)CC1	-63	.	.	?
O=c1cc(CN2CCN(c3ccccc3F)CC2)c2cc(O)c(-c3ccccc3)cc2o1	.	.	2.62µM	2.33µM
CCOC(=O)N/N=C/c1c(C)nn(-c2ccccc2Cl)c1Cl	.	?	?	10.4µM
CCOc1ccc(-c2nc3c(c(SCC(=O)N4CCCCC4)n2)Cc2cc(C)ccc2O3)cc1	.	/	/	/
CCOC(=O)CSCC(=O)N1N=C(c2cccs2)CC1c1ccc(F)cc1 (centres undefined)	?	.	.	?
CCOc1ccc(-n2c(C)cc(C(=O)CCl)c2C)cc1	-92	?	.	?
Cc1ccc(-n2ncc3c(N(C)Cc4ccccc4)ncnc32)cc1	.	/	/	/
COCCNC(=O)c1cccc2c1C(=O)c1ccc(N3CCOCC3)cc1S2(=O)=O	-102	.	/	/
Cc1nc(-c2ccc(F)cc2)sc1CCNC(=O)c1ccccc1C(F)(F)F	.	/	/	/
CCOC(=O)c1cc2c(=O)[nH]ccc2nc1C(F)(F)F	.	.	?	6.6µM
C1CCN(c2c3c(nc4nnnn24)CCCC3)CC1	-64	.	.	10µM
O/N=C/c1ccc(-c2cc(Cl)ccc2Cl)o1	-62.5	?	.	.

From PubChem
